Source: PubChem BioAssay (EPA / NIEHS)
The source made the active and inactive calls. Rule for the calls: active = hit-call score of the fitted dose curve at least 0.9, where 1 is the maximum; inactive = score below 0.9.

Key:
[1] = read-out: Vascular endothelial growth factor receptor 2 (Homo sapiens) (UniProt P35968); assay: BSK_4H_VEGFRII: BioMAP Diversity Plus: 4H Assay for Vascular endothelial growth factor receptor 2 (VEGFR2) Biomarker Activity (AID 2283031); details: primary human endothelial cells (HUVEC); actives raise or lower the signal;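 for AC50: cell-surface VEGFR2 protein level quantified by ELISA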
In short: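 Primary human umbilical vein endothelial cells (4H system), 24 h exposure; cell-surface VEGFR2 measured by ELISA. Bidirectional fitting versus DMSO; cytotoxicity checked in parallel by SRB total-protein staining.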

[2] = read-out: Human Leukocyte Antigen - DR isotype (HLADR), HLA-DRA (gene 3122); assay: BSK_BE3C_HLADR: BioMAP Diversity Plus: BE3C Assay for Human Leukocyte Antigen - DR isotype (HLADR) Biomarker Activity (AID 2283032); details: primary human bronchial epithelial cells; actives raise or lower the signal
In short: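 Primary human bronchial epithelial cells (BE3C); 24 h chemical exposure; HLA-DR by ELISA; bidirectional curve fit vs DMSO baseline.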

[3] = read-out: Vascular cell adhesion molecule 1 (VCAM1), VCAM1 (gene 7412); assay: BSK_4H_VCAM1: BioMAP Diversity Plus: 4H Assay for Vascular cell adhesion molecule 1 (VCAM1) Biomarker Activity (AID 2283033); details: primary human endothelial cells (HUVEC); actives raise or lower the signal
In short: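 HUVEC, 24 h post-dose; VCAM-1 by ELISA. Bidirectional curve fit vs DMSO baseline. Parallel SRB total-protein stain (0.1% SRB after 10% TCA fixation, 560 nm) for cytotoxicity.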

[4] = read-out: Interferon-gamma inducible Protein 10 (IP10), CXCL10 (gene 3627); assay: BSK_BE3C_IP10: BioMAP Diversity Plus: BE3C Assay for Interferon-gamma inducible Protein 10 (IP10) Biomarker Activity (AID 2283034); details: primary human bronchial epithelial cells; actives raise or lower the signal
In short: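 ELISA readout of IP-10 in BE3C system: primary human bronchial epithelial cells, 24 h post-dosing; bidirectional curve fit vs DMSO baseline.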

[5] = read-out: Monokine induced gamma interferon (MIG), CXCL9 (gene 4283); assay: BSK_BE3C_MIG: BioMAP Diversity Plus: BE3C Assay for Monokine induced gamma interferon (MIG) Biomarker Activity (AID 2283035); details: primary human bronchial epithelial cells; actives raise or lower the signal
In short: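 ELISA quantified MIG after 24 h exposure of primary bronchial epithelial cultures, analysed in both directions relative to DMSO. Cytotoxicity tracked in parallel cultures by sulforhodamine B staining.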

[6] = read-out: Transforming growth factor beta 1 (TGFb1), TGFB1 (gene 7040); assay: BSK_BE3C_TGFb1: BioMAP Diversity Plus: BE3C Assay for Transforming growth factor beta 1 (TGFb1) Biomarker Activity (AID 2283036); details: primary human bronchial epithelial cells; actives raise or lower the signal
In short: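 Read-out: ELISA for TGF-b1 in primary human bronchial epithelial cultures, 24 h post-dose. Bidirectional curve fitting vs DMSO control; gain or loss of signal both scored.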

[7] = read-out: Plasminogen activator inhibitor-1 (PAI1), SERPINE1 (gene 5054); assay: BSK_BE3C_PAI1: BioMAP Diversity Plus: BE3C Assay for Plasminogen activator inhibitor-1 (PAI1) Biomarker Activity (AID 2283037); details: primary human bronchial epithelial cells; actives raise or lower the signal
In short: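 ELISA read-out of PAI-1 from human bronchial epithelial primary cells, 24 h post-dosing; bidirectional curve fit vs DMSO baseline, gain or loss of signal scored.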

[8] = read-out: urokinase plasminogen activator (uPA), PLAU (gene 5328); assay: BSK_BE3C_uPA: BioMAP Diversity Plus: BE3C Assay for urokinase plasminogen activator (uPA) Biomarker Activity (AID 2283038); details: primary human bronchial epithelial cells; actives raise or lower the signal
In short: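 Primary human bronchial epithelial cells, uPA measured by ELISA 24 h after dosing. Bidirectional change relative to DMSO; cytotoxicity checked in parallel cultures by sulforhodamine B total-protein staining.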

[9] = read-out: Urokinase-type plasminogen activator receptor (uPAR), PLAUR (gene 5329); assay: BSK_BE3C_uPAR: BioMAP Diversity Plus: BE3C Assay for Urokinase-type plasminogen activator receptor (uPAR) Biomarker Activity (AID 2283039); details: primary human bronchial epithelial cells; actives raise or lower the signal
In short: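 ELISA readout of uPAR on human lung primary bronchial epithelial cells, 24 h post-dosing. Bidirectional curve fit relative to DMSO vehicle baseline; gain or loss of signal both scored.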

[10] = read-out: Interleukin-6 (IL6), IL6 (gene 3569); assay: BSK_CASM3C_IL6: BioMAP Diversity Plus: CASM3C Assay for Interleukin-6 (IL6) Biomarker Activity for (AID 2283040); details: primary human coronary artery smooth muscle cells; actives raise or lower the signal
[11] = read-out: Tissue plasminogen activator (tPA), PLAT (gene 5327); assay: BSK_BE3C_tPA: BioMAP Diversity Plus: BE3C Assay for Tissue plasminogen activator (tPA) Biomarker Activity (AID 2283041); details: primary human bronchial epithelial cells; actives raise or lower the signal
In short: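 ELISA read-out of tPA on human primary bronchial epithelial cells, 24 h post-dosing; bidirectional fit vs DMSO negative control/baseline.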

[12] = read-out: Interleukin-8 (IL8), CXCL8 (gene 3576); assay: BSK_CASM3C_IL8: BioMAP Diversity Plus: CASM3C Assay for Interleukin-8 (IL8) Biomarker Activity (AID 2283042); details: primary human coronary artery smooth muscle cells; actives raise or lower the signal;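 note: IL-8 protein level quantified by ELISA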
[13] = read-out: Human Leukocyte Antigen - DR isotype (HLADR), HLA-DRA (gene 3122); assay: BSK_CASM3C_HLADR: BioMAP Diversity Plus: CASM3C Assay for Human Leukocyte Antigen - DR isotype (HLADR) Biomarker Activity (AID 2283043); details: primary human coronary artery smooth muscle cells; actives raise or lower the signal;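 note: cell-surface HLA-DR protein level quantified by ELISA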
[14] = read-out: Macrophage colony-stimulating factor (MCSF), CSF1 (gene 1435); assay: BSK_CASM3C_MCSF: BioMAP Diversity Plus: CASM3C Assay for Macrophage colony-stimulating factor (MCSF) Biomarker Activity (AID 2283044); details: primary human coronary artery smooth muscle cells; actives raise or lower the signal;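 note: M-CSF protein amount quantified by ELISA after 24 h exposure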
[15] = read-out: Low-density lipoprotein receptor (LDLR), LDLR (gene 3949); assay: BSK_CASM3C_LDLR: BioMAP Diversity Plus: CASM3C Assay for Low-density lipoprotein receptor (LDLR) Biomarker Activity (AID 2283045); details: primary human coronary artery smooth muscle cells; actives raise or lower the signal;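 note: LDLR protein level on the cell surface quantified by ELISA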
[16] = read-out: Monocyte Chemoattractant Protein-1 (MCP1), CCL2 (gene 6347); assay: BSK_CASM3C_MCP1: BioMAP Diversity Plus: CASM3C Assay for Monocyte Chemoattractant Protein-1 (MCP1) Biomarker Activity (AID 2283046); details: primary human coronary artery smooth muscle cells; actives raise or lower the signal;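 note: MCP-1 level quantified by ELISA 24 h after dosing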
[17] = BSK_CASM3C_Proliferation: Cell Proliferation Assessment in the BioMAP Diversity Plus: CASM3C Assay (AID 2283047); details: primary human coronary artery smooth muscle cells;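 note: sulforhodamine B total protein stain as relative cell number at 560 nm; sub-confluent cells exposed 48 h before staining; fitted both ways against DMSO so gain or loss of cell number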
[18] = read-out: Monokine induced gamma interferon (MIG), CXCL9 (gene 4283); assay: BSK_CASM3C_MIG: BioMAP Diversity Plus: CASM3C Assay for Monokine induced gamma interferon (MIG) Biomarker Activity (AID 2283048); details: primary human coronary artery smooth muscle cells; actives raise or lower the signal;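 note: MIG protein level measured by ELISA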
[19] = read-out: serum amyloid A (SAA), SAA1 (gene 6288); assay: BSK_CASM3C_SAA: BioMAP Diversity Plus: CASM3C Assay for serum amyloid A (SAA) Biomarker Activity (AID 2283049); details: primary human coronary artery smooth muscle cells; actives raise or lower the signal;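 note: SAA protein level quantified by ELISA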
[20] = BSK_CASM3C_SRB: Viability Assessment in the BioMAP Diversity Plus: CASM3C Assay (AID 2283050); details: primary human coronary artery smooth muscle cells;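 note: total protein by SRB staining as cytotoxicity measure in parallel cultures; cells exposed to compound for 24 h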

Measured: AC50

CO[C@H]1/C=C/O[C@@]2(C)Oc3c(C)c(O)c4c(O)c(c(/C=N/N5CCN(C)CC5)c(O)c4c3C2=O)NC(=O)/C(C)=C\C=C\[C@H](C)[C@H](O)[C@@H](C)[C@@H](O)[C@@H](C)[C@H](OC(C)=O)[C@@H]1C
active: [17] 4.51 µM
inactive: all other assays above

O=c1c(-c2ccc(O)cc2)coc2cc(O)cc(O)c12
active: [3] 20 µM | [10] 11.1 µM | [11] 9.33 µM | [12] 20 µM | [13] 27.6 µM | [16] 28.6 µM | [17] 11.7 µM | [19] 20 µM
not listed: [2]
inactive: all other assays above

CN1C(=O)N(c2ccccc2Br)Cc2cnc(Nc3ccc4c(c3)OCC(CO)O4)nc21 (stereo not drawn)
active: [2] 28.5 µM | [3] 15.2 µM | [4] 19.3 µM | [5] 34.7 µM | [6] 20 µM | [7] 1.63 µM | [8] 5.91 µM | [9] 1.23 µM | [10] 20 µM | [11] 4.46 µM | [12] 14.3 µM | [13] 11.5 µM | [14] 5.62 µM | [15] 37.8 µM | [16] 9.73 µM | [17] 1.27 µM | [18] 32.3 µM | [19] 5.98 µM | [20] 20 µM
inactive: [1]

C[C@]12CC[C@@H]3c4ccc(O)cc4CC[C@H]3[C@@H]1CC[C@H]2O
active: [17] 13.2 µM
inactive: all other assays above

O=C(O)c1ccccc1-n1cc(C(=O)O)c(=O)c2cc(Nc3c(F)cc(F)cc3Cl)c(Cl)cc21
inactive: all assays above

COc1ccc2cc(S(=O)(=O)N[C@H](CC(=O)N[C@H](Cc3ccc(CN4[C@H](C)CCC[C@@H]4C)cc3)C(=O)N(C)C(C)C)c3ccc4c(c3)OCO4)ccc2c1
active: [2] 32.8 µM | [4] 31.1 µM | [5] 33.5 µM | [7] 19.1 µM | [8] 14.6 µM | [9] 18.5 µM | [11] 7.92 µM | [13] 27.8 µM | [15] 0.966 µM | [17] 24.9 µM | [20] 19.1 µM
inactive: [1] | [3] | [6] | [10] | [12] | [14] | [16] | [18] | [19]

c1ccc2ccccc2c1
inactive: all assays above

Cc1ccc(C(C)C)cc1
not listed: [2]
inactive: all other assays above

Cc1ccc2oc(CN(Cc3ccccc3)C(=O)Nc3c(F)cc(F)cc3F)c(-c3ccc(Cl)cc3)c2c1
inactive: all assays above

CCCCCCCCCCCCO
inactive: [2] | [5] | [7] | [8] | [9] | [15] | [20]
active: [1] 34 µM | [3] 30.5 µM | [4] 30.8 µM | [6] 30.1 µM | [10] 30.7 µM | [11] 24.8 µM | [12] 35 µM | [13] 31.5 µM | [14] 31.2 µM | [16] 34.7 µM | [17] 32.6 µM | [18] 31.3 µM | [19] 29.4 µM

CCN(Cc1cccc(S(=O)(=O)O)c1)c1ccc(C(=C2C=CC(=[N+](CC)Cc3cccc(S(=O)(=O)O)c3)C=C2)c2ccccc2S(=O)(=O)[O-])cc1
inactive: all assays above

O=C=NCCCCCCN=C=O
inactive: all assays above
